Each structure is given as a SMILES string. In all, about 2,400 compounds went through this assay and about 430 (18%) were called active. A selection follows. Values without a mark were called inactive. Cut-off read from the data, not from the text of the source: active = activation above about 12%; inactive = the rest.

The nature of the assay: nonspecific calcium signal increase, Ga16 cells – cell-based, fluorescence, counter-screen for TAAR1 antagonist project (AID 651953).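 Note: 0% = vehicle wells and 100% = saturating stimulus response.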 Particulars: Ga16-expressing cells, agonist counterscreen, at 3 µM, stronger effect = higher value. (In general: The purpose of a counterscreen is to sort out artefacts and off-target activity.)
As for `COC(=O)C1=C(C)N(Cc2ccc(F)cc2)C(=S)NC1c1cccc(Cl)c1` (stereo not drawn), the activation was 2.63%.
Under `CC(=O)OCCN(CCCn1c(-c2ccncc2)nc2ccccc21)c1nc(-c2ccc(C)cc2)cs1` stands 12.8% (active); under `COc1ccc(-c2cc(C(=O)N(C)CC(=O)Nc3ccccc3Cl)c3ccccc3n2)cc1OC`, 7.25%; under `COc1ccc(-c2cc(C(=O)Nc3ccccc3O)c3ccccc3n2)cc1`, 10.9%.
Under `COc1cc(SC#N)ccc1N=Cc1c(C)[nH]n(-c2ccc(C)cc2)c1=O` stands 7.36%; under `O=C(COC(=O)c1c2c(nc3ccccc13)CCCC2)c1ccc(Br)s1`, 2.67%; under `CSCCC(NC(=O)COc1ccccc1)C(=O)OCCOc1ccc(Br)cc1` (stereo not drawn), 4.3%.
Take `C=CCn1c(SCc2cccc(F)c2)nc2cc(C(=O)N3CCC(C(N)=O)CC3)ccc2c1=O`: the activation is 10.2%.
With `C=CCc1cc(S(=O)(=O)c2ccc(O)c(CC=C)c2)ccc1O`, the activation is 3.77%.
In the case of `CCOC(=O)C1=C(NC(=S)NC(=O)c2ccccc2)c2ccccc2CC1(C)C` it was 11.8% (active); in that of `Cc1ccccc1NC(=O)Cc1nc(COC(=O)C(C)(C)Oc2ccc(Cl)cc2)cs1`, 7.78%.
With `O=C1c2ccccc2C(=O)N1CCC#Cc1ccc2cc(C3(O)CCCCC3)oc(=O)c2c1`, the activation was 12.9% (active).
Under `COc1ccc(S(=O)(=O)N(CC(=O)NCc2ccco2)c2ccc(F)cc2)cc1` stands 7.35%; under `O=C(CN1CCCSc2ccccc21)N1CCN(S(=O)(=O)c2cccc(F)c2)CC1`, 8.97%; under `CCOC(=O)C1C(c2ccc(OC)c(OC)c2)c2c([nH][nH]c2=O)CC1(C)O` (stereo not drawn), 3.55%.
Under `CCOc1ccc(NC(=O)N2CC=C(n3c(=O)[nH]c4ccccc43)CC2)cc1` stands 8.85%; under `Cc1cc(C(C)(C)C)oc1C(=O)N(CC(=O)NC1CCCC1)Cc1ccc(Cl)cc1`, 13.9% (active); under `Cc1nn(-c2ccccc2)c(C)c1NC(=O)COC(=O)c1cc(Cl)ccc1O`, 11.4%.
In the case of `Cc1cccc(C)c1NC(=O)CNC(=O)C1CCCC1` it was 2.04%.
Take `COc1ccc(S(=O)(=O)N2CCCC(C(=O)Nc3ccc(NC(=O)c4ccccn4)cc3)C2)cc1` (stereo not drawn): the activation was 9.11%.
In the case of `COc1cc(OC)cc(C(=O)OCC(=O)Nc2sccc2C(N)=O)c1` it was 13.5% (active); in that of `CC(=O)N1CCN(C(=O)c2cc(-c3ccc(Cl)s3)nc3ccccc23)CC1`, 11.8% (active); in that of `CCOc1ccc(N2CC(C(=O)N/N=C/c3sccc3C)CC2=O)cc1` (stereo not drawn), 1%.
